# Results from publication PMC7862700, “An all-to-all approach to the identification of sequence-specific readers for epigenetic DNA modifications on cytosine”.
# Columns and labels:
# Assay in all cases: DAPPL (digital affinity profiling via proximity ligation, sequencing); 10 mM Tris-HCl pH 7.5, 50 mM NaCl, 1 mM DTT, 4% glycerol, room temperature, 30 min; GST-TFs on glutathione beads, 16-mer random dsDNA library, 0.1% formaldehyde crosslink after washing; high values mean tight binding
# Conditions in all cases: protein: recombinant; tags: N-terminal GST; dsDNA, one strand shown
# [1] = biological target: T1, ERF (Homo sapiens, UniProt P50548 1-548)
# T1 sequence: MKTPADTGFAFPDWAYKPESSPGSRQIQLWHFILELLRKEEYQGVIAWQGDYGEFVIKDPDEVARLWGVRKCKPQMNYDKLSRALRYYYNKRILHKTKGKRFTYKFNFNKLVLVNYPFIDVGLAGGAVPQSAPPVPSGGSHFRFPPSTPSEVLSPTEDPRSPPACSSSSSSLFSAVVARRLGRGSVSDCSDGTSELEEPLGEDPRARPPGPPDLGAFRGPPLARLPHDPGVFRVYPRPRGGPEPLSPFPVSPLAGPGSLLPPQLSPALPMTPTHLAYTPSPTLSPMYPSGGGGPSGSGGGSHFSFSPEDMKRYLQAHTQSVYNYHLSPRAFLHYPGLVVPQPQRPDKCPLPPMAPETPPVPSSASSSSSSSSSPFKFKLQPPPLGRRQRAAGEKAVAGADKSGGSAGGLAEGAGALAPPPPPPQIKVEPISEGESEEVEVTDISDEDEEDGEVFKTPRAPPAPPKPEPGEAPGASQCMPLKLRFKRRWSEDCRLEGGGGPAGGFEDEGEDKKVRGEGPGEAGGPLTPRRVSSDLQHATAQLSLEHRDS
# Summary of the method: (§1)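 After expression in yeast as GST fusions, human transcription factors were bound to glutathione beads, DNA-barcoded and mixed with a tag-only sample. The pools were incubated with 200 nmole of a 16-mer random double-stranded DNA library in Tris/NaCl/DTT/glycerol buffer (30 min, room temperature), washed and crosslinked with 0.1% formaldehyde. Proximity ligation with BsaI/T4 ligase ran for 1 h at 37 °C, before PCR amplification and sequencing on an Illumina NextSeq500. Binding signal is a hexamer's read frequency for a factor divided by its frequency for the tag-only sample.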
# [2] = biological target: T2, ETV3L (Homo sapiens, UniProt Q6ZN32 1-361)
# T2 sequence: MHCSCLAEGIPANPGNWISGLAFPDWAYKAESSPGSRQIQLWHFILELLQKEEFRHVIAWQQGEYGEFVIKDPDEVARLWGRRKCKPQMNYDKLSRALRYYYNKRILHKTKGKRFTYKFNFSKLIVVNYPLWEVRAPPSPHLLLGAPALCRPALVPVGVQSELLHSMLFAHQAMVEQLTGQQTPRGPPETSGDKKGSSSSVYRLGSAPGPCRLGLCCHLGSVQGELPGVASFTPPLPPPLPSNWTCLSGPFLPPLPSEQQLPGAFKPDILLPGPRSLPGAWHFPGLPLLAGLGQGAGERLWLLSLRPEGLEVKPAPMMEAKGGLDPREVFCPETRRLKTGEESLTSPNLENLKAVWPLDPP
# Summary of the method: as §1
# [3] = biological target: T3, ETS2 (Homo sapiens, UniProt P15036 1-469)
# T3 sequence: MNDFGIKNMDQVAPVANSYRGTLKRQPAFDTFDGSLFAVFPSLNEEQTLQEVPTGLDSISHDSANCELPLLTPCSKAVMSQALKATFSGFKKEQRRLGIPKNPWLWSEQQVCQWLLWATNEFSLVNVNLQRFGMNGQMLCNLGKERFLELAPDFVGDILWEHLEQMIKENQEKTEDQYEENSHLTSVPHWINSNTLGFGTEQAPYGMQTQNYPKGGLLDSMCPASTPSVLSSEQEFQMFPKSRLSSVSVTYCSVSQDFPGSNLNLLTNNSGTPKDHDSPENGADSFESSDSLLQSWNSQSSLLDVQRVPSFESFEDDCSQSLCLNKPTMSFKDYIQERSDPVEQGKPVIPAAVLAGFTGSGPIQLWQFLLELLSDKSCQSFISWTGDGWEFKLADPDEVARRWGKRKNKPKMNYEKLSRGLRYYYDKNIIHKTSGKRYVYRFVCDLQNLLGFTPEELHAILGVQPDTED
# Summary of the method: as §1
# [4] = biological target: T4, SPDEF (Homo sapiens, UniProt O95238 1-335)
# T4 sequence: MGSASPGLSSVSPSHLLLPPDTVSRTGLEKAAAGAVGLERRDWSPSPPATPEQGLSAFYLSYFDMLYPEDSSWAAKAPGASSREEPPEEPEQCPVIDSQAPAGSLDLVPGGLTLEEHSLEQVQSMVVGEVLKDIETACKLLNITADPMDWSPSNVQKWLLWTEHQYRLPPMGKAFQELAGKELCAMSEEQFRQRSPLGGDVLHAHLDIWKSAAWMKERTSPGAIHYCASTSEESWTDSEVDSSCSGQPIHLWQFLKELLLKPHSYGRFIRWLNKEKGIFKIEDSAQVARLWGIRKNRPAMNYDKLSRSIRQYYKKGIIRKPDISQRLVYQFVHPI
# Summary of the method: as §1
# [5] = biological target: T5, ETV7 (Homo sapiens, UniProt Q9Y603 1-341)
# T5 sequence: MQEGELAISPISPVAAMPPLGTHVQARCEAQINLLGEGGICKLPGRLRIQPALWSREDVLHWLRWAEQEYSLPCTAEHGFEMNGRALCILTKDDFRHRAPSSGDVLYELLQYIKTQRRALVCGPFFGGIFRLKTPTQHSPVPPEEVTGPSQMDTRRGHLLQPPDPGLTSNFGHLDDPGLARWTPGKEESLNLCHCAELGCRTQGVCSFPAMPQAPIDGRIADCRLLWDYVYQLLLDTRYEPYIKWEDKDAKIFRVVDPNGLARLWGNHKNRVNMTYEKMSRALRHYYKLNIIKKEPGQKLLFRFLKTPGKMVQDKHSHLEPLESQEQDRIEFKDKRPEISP
# Summary of the method: as §1
# [6] = biological target: T6, ELF5 (Homo sapiens, UniProt Q9UKW6-2 1-255)
# T6 sequence: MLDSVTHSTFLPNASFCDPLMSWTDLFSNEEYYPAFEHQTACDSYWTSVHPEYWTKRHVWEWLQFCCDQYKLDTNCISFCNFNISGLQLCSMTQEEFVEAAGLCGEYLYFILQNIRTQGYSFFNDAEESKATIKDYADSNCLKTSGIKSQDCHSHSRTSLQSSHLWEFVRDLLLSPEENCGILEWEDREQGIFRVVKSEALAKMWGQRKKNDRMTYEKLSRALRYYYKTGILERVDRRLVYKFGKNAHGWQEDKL
# Summary of the method: as §1
# [7] = biological target: T7, ETV3 (Homo sapiens, UniProt P41162-2 1-143)
# T7 sequence: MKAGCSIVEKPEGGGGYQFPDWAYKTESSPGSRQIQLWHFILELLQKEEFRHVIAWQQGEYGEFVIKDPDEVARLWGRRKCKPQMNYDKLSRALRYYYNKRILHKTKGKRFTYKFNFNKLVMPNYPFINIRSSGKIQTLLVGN
# Summary of the method: as §1
# [8] = biological target: ETV6 (Homo sapiens, UniProt P41212 1-452)
# Sequence of ETV6 (P41212 whole entry): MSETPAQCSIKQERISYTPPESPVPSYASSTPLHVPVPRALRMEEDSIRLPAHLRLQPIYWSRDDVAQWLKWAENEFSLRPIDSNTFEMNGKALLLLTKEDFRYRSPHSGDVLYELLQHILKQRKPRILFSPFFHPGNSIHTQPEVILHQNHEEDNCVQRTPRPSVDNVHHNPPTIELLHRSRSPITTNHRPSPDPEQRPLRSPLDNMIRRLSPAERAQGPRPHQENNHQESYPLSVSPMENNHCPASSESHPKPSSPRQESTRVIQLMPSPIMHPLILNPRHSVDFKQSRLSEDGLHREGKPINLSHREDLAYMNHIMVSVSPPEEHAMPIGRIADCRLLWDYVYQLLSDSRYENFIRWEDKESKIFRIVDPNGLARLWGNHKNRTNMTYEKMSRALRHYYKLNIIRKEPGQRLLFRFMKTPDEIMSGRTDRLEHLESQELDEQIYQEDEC
# Summary of the method: as §1
Sequence,binding signal [1],binding signal [2],binding signal [3],binding signal [4],binding signal [5],binding signal [6],binding signal [7],binding signal [8]
TATATT,"1.43 fold enrichment (6-mer frequency, TF over GST control)","1.5 fold enrichment (6-mer frequency, TF over GST control)","1.31 fold enrichment (6-mer frequency, TF over GST control)","1.32 fold enrichment (6-mer frequency, TF over GST control)","1.4 fold enrichment (6-mer frequency, TF over GST control)","1.35 fold enrichment (6-mer frequency, TF over GST control)","1.44 fold enrichment (6-mer frequency, TF over GST control)","1.37 fold enrichment (6-mer frequency, TF over GST control)"
AGCTTT,"1.15 fold enrichment (6-mer frequency, TF over GST control)","1.2 fold enrichment (6-mer frequency, TF over GST control)","1.19 fold enrichment (6-mer frequency, TF over GST control)","1.12 fold enrichment (6-mer frequency, TF over GST control)","1.25 fold enrichment (6-mer frequency, TF over GST control)","1.04 fold enrichment (6-mer frequency, TF over GST control)","1.07 fold enrichment (6-mer frequency, TF over GST control)","1.19 fold enrichment (6-mer frequency, TF over GST control)"
GAACTA,"1.25 fold enrichment (6-mer frequency, TF over GST control)","1.27 fold enrichment (6-mer frequency, TF over GST control)","1.33 fold enrichment (6-mer frequency, TF over GST control)","1.31 fold enrichment (6-mer frequency, TF over GST control)","1.3 fold enrichment (6-mer frequency, TF over GST control)","1.36 fold enrichment (6-mer frequency, TF over GST control)","1.34 fold enrichment (6-mer frequency, TF over GST control)","1.36 fold enrichment (6-mer frequency, TF over GST control)"
CGTTCT,"1.46 fold enrichment (6-mer frequency, TF over GST control)","1.51 fold enrichment (6-mer frequency, TF over GST control)","1.37 fold enrichment (6-mer frequency, TF over GST control)","1.44 fold enrichment (6-mer frequency, TF over GST control)","1.56 fold enrichment (6-mer frequency, TF over GST control)","1.44 fold enrichment (6-mer frequency, TF over GST control)","1.37 fold enrichment (6-mer frequency, TF over GST control)","1.47 fold enrichment (6-mer frequency, TF over GST control)"
GGCTCT,"1.36 fold enrichment (6-mer frequency, TF over GST control)","1.34 fold enrichment (6-mer frequency, TF over GST control)","1.2 fold enrichment (6-mer frequency, TF over GST control)","1.13 fold enrichment (6-mer frequency, TF over GST control)","1.44 fold enrichment (6-mer frequency, TF over GST control)","1.15 fold enrichment (6-mer frequency, TF over GST control)","1.34 fold enrichment (6-mer frequency, TF over GST control)","1.3 fold enrichment (6-mer frequency, TF over GST control)"
ATCTAA,"1.2 fold enrichment (6-mer frequency, TF over GST control)","1.19 fold enrichment (6-mer frequency, TF over GST control)","1.2 fold enrichment (6-mer frequency, TF over GST control)","1.11 fold enrichment (6-mer frequency, TF over GST control)","1.22 fold enrichment (6-mer frequency, TF over GST control)","1.17 fold enrichment (6-mer frequency, TF over GST control)","1.24 fold enrichment (6-mer frequency, TF over GST control)","1.17 fold enrichment (6-mer frequency, TF over GST control)"
ATACAA,"1.15 fold enrichment (6-mer frequency, TF over GST control)","1.12 fold enrichment (6-mer frequency, TF over GST control)","1.19 fold enrichment (6-mer frequency, TF over GST control)","1.14 fold enrichment (6-mer frequency, TF over GST control)","1.14 fold enrichment (6-mer frequency, TF over GST control)","1.08 fold enrichment (6-mer frequency, TF over GST control)","1.08 fold enrichment (6-mer frequency, TF over GST control)","1.12 fold enrichment (6-mer frequency, TF over GST control)"
GTTTCT,"1.24 fold enrichment (6-mer frequency, TF over GST control)","1.33 fold enrichment (6-mer frequency, TF over GST control)","1.28 fold enrichment (6-mer frequency, TF over GST control)","1.21 fold enrichment (6-mer frequency, TF over GST control)","1.38 fold enrichment (6-mer frequency, TF over GST control)","1.31 fold enrichment (6-mer frequency, TF over GST control)","1.24 fold enrichment (6-mer frequency, TF over GST control)","1.28 fold enrichment (6-mer frequency, TF over GST control)"
TTCCAC,"1.38 fold enrichment (6-mer frequency, TF over GST control)","1.54 fold enrichment (6-mer frequency, TF over GST control)","1.44 fold enrichment (6-mer frequency, TF over GST control)","1.36 fold enrichment (6-mer frequency, TF over GST control)","1.31 fold enrichment (6-mer frequency, TF over GST control)","1.51 fold enrichment (6-mer frequency, TF over GST control)","1.46 fold enrichment (6-mer frequency, TF over GST control)","1.47 fold enrichment (6-mer frequency, TF over GST control)"
AATTTA,"1.27 fold enrichment (6-mer frequency, TF over GST control)","1.25 fold enrichment (6-mer frequency, TF over GST control)","1.18 fold enrichment (6-mer frequency, TF over GST control)","1.12 fold enrichment (6-mer frequency, TF over GST control)","1.28 fold enrichment (6-mer frequency, TF over GST control)","1.26 fold enrichment (6-mer frequency, TF over GST control)","1.22 fold enrichment (6-mer frequency, TF over GST control)","1.33 fold enrichment (6-mer frequency, TF over GST control)"
TTTCTA,"1.32 fold enrichment (6-mer frequency, TF over GST control)","1.3 fold enrichment (6-mer frequency, TF over GST control)","1.37 fold enrichment (6-mer frequency, TF over GST control)","1.39 fold enrichment (6-mer frequency, TF over GST control)","1.37 fold enrichment (6-mer frequency, TF over GST control)","1.31 fold enrichment (6-mer frequency, TF over GST control)","1.38 fold enrichment (6-mer frequency, TF over GST control)","1.25 fold enrichment (6-mer frequency, TF over GST control)"
CCTAAG,"1.11 fold enrichment (6-mer frequency, TF over GST control)","1.12 fold enrichment (6-mer frequency, TF over GST control)","1.09 fold enrichment (6-mer frequency, TF over GST control)","1.08 fold enrichment (6-mer frequency, TF over GST control)","1.09 fold enrichment (6-mer frequency, TF over GST control)","1.11 fold enrichment (6-mer frequency, TF over GST control)","1.06 fold enrichment (6-mer frequency, TF over GST control)","1.11 fold enrichment (6-mer frequency, TF over GST control)"
CTGGTA,"1.28 fold enrichment (6-mer frequency, TF over GST control)","1.34 fold enrichment (6-mer frequency, TF over GST control)","1.32 fold enrichment (6-mer frequency, TF over GST control)","1.4 fold enrichment (6-mer frequency, TF over GST control)","1.4 fold enrichment (6-mer frequency, TF over GST control)","1.35 fold enrichment (6-mer frequency, TF over GST control)","1.29 fold enrichment (6-mer frequency, TF over GST control)","1.29 fold enrichment (6-mer frequency, TF over GST control)"
AAATAC,"1.48 fold enrichment (6-mer frequency, TF over GST control)","1.35 fold enrichment (6-mer frequency, TF over GST control)","1.39 fold enrichment (6-mer frequency, TF over GST control)","1.41 fold enrichment (6-mer frequency, TF over GST control)","1.5 fold enrichment (6-mer frequency, TF over GST control)","1.52 fold enrichment (6-mer frequency, TF over GST control)","1.39 fold enrichment (6-mer frequency, TF over GST control)","1.49 fold enrichment (6-mer frequency, TF over GST control)"
ACATAA,"1.05 fold enrichment (6-mer frequency, TF over GST control)","1.1 fold enrichment (6-mer frequency, TF over GST control)","1.07 fold enrichment (6-mer frequency, TF over GST control)","1.03 fold enrichment (6-mer frequency, TF over GST control)","1.11 fold enrichment (6-mer frequency, TF over GST control)","1.09 fold enrichment (6-mer frequency, TF over GST control)","1.09 fold enrichment (6-mer frequency, TF over GST control)","1.08 fold enrichment (6-mer frequency, TF over GST control)"
